Experimental findings from PubChem BioAssay (EPA / NIEHS) are described below.

Several values for one entry are separate records, joined by “and”; a condition that tells them apart may be missing. Equal values may be shown once. Results filed as inconclusive are left out. The source holds several records for some structures; these can differ, active in one and inactive in another. Activity calls are given as the source filed them. The calls were made as follows, unless noted: active = hit-call score of the fitted dose curve at least 0.9, where 1 is the maximum; inconclusive = response in the unintended direction; inactive = score below 0.9.

What is called AC50 is the concentration giving half of the maximal activity seen.

The test system of test [1] is frog Estrogen Receptor (ER2), gene 100174814. Description: ATG_frER2_XSP2: Attagene TRANS-FACTORIAL Multi-Species (XSP2) HepG2 Assay for frog Estrogen Receptor (ER2) (AID 2283828). The procedure, abridged: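 Multiplexed transactivation in HepG2: frog estrogen receptor fused to Gal4 drives a UAS reporter. Signal is reporter mRNA after 24 h treatment.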
Test [2] addresses Peroxisome proliferator-activated receptor gamma (Homo sapiens) (UniProt P37231). Briefly: ATG_hPPARg_XSP2: Attagene TRANS-FACTORIAL Multi-Species (XSP2) HepG2 Assay for human Peroxisome Proliferator-activated Receptor gamma (PPARg) (AID 2283829).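 Also: actives raise reporter mRNA above DMSO so AC50 reflects PPARg activation.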 The method, then: (§1) ATG_XSP2_multi-species_TRANS is a cell-based, multiplexed assay created by modifying the existing Attagene TRANS-FACTORIAL system to include a panel of nuclear receptors from some or all the following species: human (Homo sapiens), mouse (Mus musculus), frog (Xenopus laevis), zebrafish (Danio rerio), chicken (Gallus gallus), and turtle (Chrysemys picta). The ECOTOX-FACTORIAL format uses HepG2, a human liver cell line, with measurements taken at 24 hours after chemical dosing in a 24-well plate. Xsp2 included 3 nM 6-alpha-fluorotestosterone and 1.5 nM norgestrel to stimulate the androgen receptor.ATG_hPPARg_XSP2 is one of 29 assay components measured or calculated from the ATG_XSP2_multi-species_TRANS assay. It is designed to make measurements of mRNA induction, a form of inducible reporter, as detected with fluorescence intensity signals by Reverse transcription polymerase chain reaction (RT-PCR) and Capillary electrophoresis technology.The assay endpoint ATG_hPPARg_XSP2 was analyzed in the positive analysis fitting direction relative to DMSO as the negative control and baseline of activity. Using a type of inducible reporter, measures of mRNA for gain-of-signal activity can be used to understand the reporter gene at the transcription factor-level as they relate to the gene PPARg. Furthermore, this assay endpoint can be referred to as a primary readout, because this assay has produced multiple assay endpoints where this one serves a reporter gene function. To generalize the intended target to other relatable targets, this assay endpoint is annotated to the nuclear receptor intended target family, where the subfamily is non-steroidal.
Human liver HepG2 cells are transiently transfected with multiple reporter transcription units (MRTUs) in 6-well plates using FuGene 6 reagent (Roche; 3 ml FuGene/1 mg DNA). The MRTU constructs are regulated by a cis-regulating element (promoter). […] A major difference between the CIS and TRANS system is that in CIS activities of endogenous TFs are measured, whereas the TRANS assay evaluates changes in activities of exogenous, chimeric NR-Gal4 proteins. […] At the end of 24 hour incubation, total RNA was isolated using TriZol reagent (Invitrogen). The isolated RNA is then reverse-transcribed using oligo(dT) primer and Mo-MLV reverse transcriptase (Invitrogen) with DNAse I (Ambion) treatment for 30 min. The one-tenth of the produced cDNA was amplified by PCR using Taq DNA polymerase (Invitrogen) and two reporter sequence-specific primers. The PCR products were fluorescently labeled by primer extension with 6-arboxyfluorescein (6-FAM) 5'-labeled reporter sequence-specific primer (2 min at 95 C, 20 s at 68 C and 10 min at 72 C) and these products were digested with 5U of HpaI (New England Biolabs) for 2h at 37 C. The fragments were purified using Qiaquick PCR columns (Qiagen), analyzed on an ABI 3130xL genetic analyzer (Applied Biosystems) with peak positions identified by using a set of X-rhodamine (ROX)-labeled MapMarker1000 molecular weight standards (BioVentures). The raw capillary electrophoresis data was processed using Attagraph software (Attagene).

Test [3] concerns the target mouse Peroxisome Proliferator-activated Receptor gamma (PPARg), Pparg (gene 19016) (UniProt P37238). Description: ATG_mPPARg_XSP2: Attagene TRANS-FACTORIAL Multi-Species (XSP2) HepG2 Assay for mouse Peroxisome Proliferator-activated Receptor gamma (PPARg) (AID 2283830).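 Also: hits are gains in reporter mRNA above DMSO so AC50 marks activation.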 The procedure, abridged: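 HepG2 cells transiently transfected with GAL4-UAS reporter units for chimeric NR-Gal4 proteins including mouse PPARg, exposed 24 h; medium contained 3 nM 6-alpha-fluorotestosterone and 1.5 nM norgestrel. Reporter mRNA quantified by RT-PCR, HpaI digestion and capillary electrophoresis, vs DMSO.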

Test [4] concerns the target Nuclear receptor subfamily 1 group I member 2 (Mus musculus) (UniProt O54915). Description: ATG_mPXR_XSP2: Attagene TRANS-FACTORIAL Multi-Species (XSP1) HepG2 Assay for mouse Pregnane X Receptor (PXR) (AID 2283831). In outline:
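HepG2 cells transiently transfected with GAL4-UAS reporter units expressing chimeric NR-Gal4 proteins; 24 h compound exposure. Reporter mRNA quantified by RT-PCR and capillary electrophoresis fluorescence; gain of signal fitted against DMSO.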

Test [5] has as its target zebrafish Thyroid Hormone Receptor alpha (TRa), thraa (gene 30670) (UniProt Q98867). Briefly: ATG_zfTRa_XSP2: Attagene TRANS-FACTORIAL Multi-Species (XSP1) HepG2 Assay for zebrafish Thyroid Hormone Receptor alpha (TRa) (AID 2283832).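 Also: actives raise zebrafish TRa-Gal4 reporter transcript above DMSO baseline.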 In outline: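 Chimeric receptor-Gal4 activity was assessed in transfected human liver HepG2 cells 24 h after dosing, using reporter transcript levels detected by RT-PCR and capillary electrophoresis. DMSO served as baseline.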

The subject of test [6] is zebrafish Peroxisome Proliferator-activated Receptor gamma (PPARg), gene 557037. Description: ATG_zfPPARg_XSP2: Attagene TRANS-FACTORIAL Multi-Species (XSP2) HepG2 Assay for zebrafish Peroxisome Proliferator-activated Receptor gamma (PPARg) (AID 2283833).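 Also: actives increase reporter signal over DMSO so AC50 reflects activation.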 In outline:
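HepG2 cells transiently transfected with multiplexed GAL4-UAS reporter units expressing chimeric NR-Gal4 receptors, dosed 24 h. Reporter mRNA quantified by RT-PCR, fluorescent labelling, HpaI digestion and capillary electrophoresis; gain of signal fitted against DMSO.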

Test [7] has as its system turtle Thyroid Hormone Receptor, alpha (TRa), gene 101949057. Description: ATG_trTRa_XSP2: Attagene TRANS-FACTORIAL Multi-Species (XSP1) HepG2 Assay for turtle Thyroid Hormone Receptor, alpha (TRa) (AID 2283834).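 Also: hits raise reporter mRNA over the DMSO baseline so AC50 marks activators.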 In outline:
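HepG2 cells transiently transfected with GAL4-UAS reporter units for chimeric turtle TRa-Gal4; mRNA measured 24 h after dosing by RT-PCR and capillary electrophoresis fluorescence, gain of signal fitted against DMSO.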

Test [8] can be described thus: ATG_M_61_XSP2: Attagene TRANS-FACTORIAL Multi-Species (XSP2) HepG2 Assay for M61 Transcription Factor (Internal Marker) (AID 2283835; active = hit-call score of the fitted dose curve at least 0.9, where 1 is the maximum; inactive = score below 0.9;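 also: reporter mRNA of an internal background marker read by RT-PCR and capillary electrophoresis; active means a rise in signal above the DMSO baseline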). The procedure, abridged: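 First, HepG2 cells are transfected with reporter units under GAL4-UAS control. Next, chemicals are applied for 24 h. Then total RNA is reverse-transcribed, amplified, fluorescently labelled and sized by capillary electrophoresis, with gain of signal scored against DMSO.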

Test [9] deals with frog Androgen Receptor (AR), gene 399456. Briefly: ATG_frAR_XSP2: Attagene TRANS-FACTORIAL Multi-Species (XSP2) HepG2 Assay for frog Androgen Receptor (AR) (AID 2283824).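 Also: reporter mRNA from GAL4-UAS units driven by Xenopus AR-Gal4 chimera; actives raise reporter signal above DMSO so AC50 reflects agonist-like induction.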 The method, then: as §1, with “receptor.ATG_frAR_XSP2” for “receptor.ATG_hPPARg_XSP2”, “ATG_frAR_XSP2” for “ATG_hPPARg_XSP2”, “Using a type of inducible reporter, measures of mRNA for gain-of-signal activity can be used to understand the reporter gene at the transcription factor-level as they relate to the gene PPARg.” left out, “To generalize the intended target to other relatable targets, this assay endpoint is annotated to the nuclear receptor intended target family, where the subfamily is non-steroidal.” left out

Test [10] has as its system zebrafish Androgen Receptor (AR), gene 100005148. Description: ATG_zfAR_XSP2: Attagene TRANS-FACTORIAL Multi-Species (XSP2) HepG2 Assay for zebrafish Androgen Receptor (AR) (AID 2283825).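 Also: hits raise reporter mRNA above DMSO so AC50 reflects agonist-type gain.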 The procedure, abridged: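 Zebrafish AR–GAL4 chimera transiently expressed with GAL4-UAS reporter in HepG2 cells, co-stimulated with 3 nM 6-alpha-fluorotestosterone and 1.5 nM norgestrel; 24 h dosing, reporter mRNA read by RT-PCR/capillary electrophoresis versus DMSO.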

Chain of Peroxisome proliferator-activated receptor gamma (Homo sapiens) (P37231 whole entry, looked up): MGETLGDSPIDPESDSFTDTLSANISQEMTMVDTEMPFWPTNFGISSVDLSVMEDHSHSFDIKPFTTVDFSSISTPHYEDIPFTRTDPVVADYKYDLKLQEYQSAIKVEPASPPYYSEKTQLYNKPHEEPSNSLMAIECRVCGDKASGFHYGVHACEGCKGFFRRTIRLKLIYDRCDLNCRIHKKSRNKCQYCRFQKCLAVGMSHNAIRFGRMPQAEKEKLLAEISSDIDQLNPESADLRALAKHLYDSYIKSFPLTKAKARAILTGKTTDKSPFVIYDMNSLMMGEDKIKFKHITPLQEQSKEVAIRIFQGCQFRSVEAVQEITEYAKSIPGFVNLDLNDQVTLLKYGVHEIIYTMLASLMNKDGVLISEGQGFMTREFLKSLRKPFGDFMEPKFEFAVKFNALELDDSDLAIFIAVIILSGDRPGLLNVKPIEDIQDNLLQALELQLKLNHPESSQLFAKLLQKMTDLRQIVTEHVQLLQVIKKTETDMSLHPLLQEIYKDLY
Chain of mouse Peroxisome Proliferator-activated Receptor gamma (PPARg), Pparg (gene 19016) (P37238 whole entry, looked up, the tested form may be a part): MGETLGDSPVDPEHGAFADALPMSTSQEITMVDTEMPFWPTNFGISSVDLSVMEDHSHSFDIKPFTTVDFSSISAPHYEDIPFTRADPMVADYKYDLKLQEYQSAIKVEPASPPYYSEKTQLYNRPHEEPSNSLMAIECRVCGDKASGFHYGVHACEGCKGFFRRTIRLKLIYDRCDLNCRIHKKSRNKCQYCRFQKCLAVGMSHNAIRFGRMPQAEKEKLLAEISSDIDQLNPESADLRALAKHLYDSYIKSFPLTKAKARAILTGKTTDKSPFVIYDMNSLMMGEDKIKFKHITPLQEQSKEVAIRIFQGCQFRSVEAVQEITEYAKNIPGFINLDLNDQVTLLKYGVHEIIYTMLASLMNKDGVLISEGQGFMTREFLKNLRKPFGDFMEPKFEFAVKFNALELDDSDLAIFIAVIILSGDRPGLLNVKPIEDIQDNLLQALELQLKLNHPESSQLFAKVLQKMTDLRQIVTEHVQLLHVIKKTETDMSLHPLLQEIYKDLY
Chain of zebrafish Thyroid Hormone Receptor alpha (TRa), thraa (gene 30670) (Q98867 whole entry, looked up, the tested form may be a part): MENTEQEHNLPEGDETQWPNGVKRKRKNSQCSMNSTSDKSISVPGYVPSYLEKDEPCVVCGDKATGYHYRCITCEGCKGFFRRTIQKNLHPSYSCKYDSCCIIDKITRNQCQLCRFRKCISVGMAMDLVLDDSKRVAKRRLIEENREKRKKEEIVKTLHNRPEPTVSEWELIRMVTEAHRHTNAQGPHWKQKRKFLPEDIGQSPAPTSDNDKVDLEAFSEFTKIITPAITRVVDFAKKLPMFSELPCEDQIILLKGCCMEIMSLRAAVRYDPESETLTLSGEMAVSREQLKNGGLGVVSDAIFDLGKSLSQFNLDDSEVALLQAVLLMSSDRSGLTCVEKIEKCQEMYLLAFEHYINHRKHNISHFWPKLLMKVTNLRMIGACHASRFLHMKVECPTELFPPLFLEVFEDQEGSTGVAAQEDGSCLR
Chain of Nuclear receptor subfamily 1 group I member 2 (Mus musculus) (O54915 whole entry, looked up, the tested form may be a part): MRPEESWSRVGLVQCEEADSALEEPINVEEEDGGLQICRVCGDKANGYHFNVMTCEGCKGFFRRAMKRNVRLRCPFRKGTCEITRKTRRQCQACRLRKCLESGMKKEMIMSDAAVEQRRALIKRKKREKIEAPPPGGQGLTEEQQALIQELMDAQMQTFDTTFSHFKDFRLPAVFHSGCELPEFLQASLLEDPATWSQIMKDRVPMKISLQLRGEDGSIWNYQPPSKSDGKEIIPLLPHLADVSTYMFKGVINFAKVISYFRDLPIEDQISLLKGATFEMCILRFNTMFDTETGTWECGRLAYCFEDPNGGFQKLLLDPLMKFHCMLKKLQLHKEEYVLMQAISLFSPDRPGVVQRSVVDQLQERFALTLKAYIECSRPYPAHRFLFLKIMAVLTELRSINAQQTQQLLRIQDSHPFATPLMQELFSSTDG

Take `BrCc1cccc(Oc2ccccc2)c1`: the concentration at half-maximal activity (AC50) in test [1] was 15.7 µM (active) and 10.2 µM (active); in test [2], 58.6 µM (active) and 35.6 µM (active); in test [3], 66.6 µM (active) and 39 µM (active); in [4], 27.7 µM (active). For the same compound, the call in test [4], in test [5], in [6], in test [7] and in test [8] was inactive.
For the compound `Clc1ccc(C(c2ccccc2Cl)C(Cl)Cl)cc1` (configuration not stated), the AC50 in test [1] was 1.34 µM (active) and 1.64 µM (active); in [4] it was 5.19 µM (active) and 5.09 µM (active). Besides, the compound was classed as inactive in test [2], in test [3], in test [5], in [6] and in [8].
For `OCc1cccc(Oc2ccccc2)c1`, the half-maximal activity concentration (AC50) in [1] is 27.5 µM (active) and 9.21 µM (active); in test [2] it was 60.3 µM (active) and 36.7 µM (active); in [3], 40.6 µM (active) and 34.9 µM (active); in test [4] it was 57.4 µM (active). Also, the outcome in [4], in test [5], in [6], in [7] and in test [8] was inactive.
With `Cc1cc(=O)oc2cc(N(C)C)ccc12`, the half-maximal activity concentration (AC50) in [1] is 48.9 µM (active); in test [2] it was 24.8 µM (active) and 17 µM (active); in [3], 33.5 µM (active) and 27.8 µM (active); in [4] it was 4.03 µM (active) and 6.44 µM (active). Moreover, the call in test [5], in test [6], in test [7] and in test [8] was inactive.
Consider `O=c1c(O)c(-c2ccc(O)cc2)oc2cc(O)cc(O)c12`, for which the half-maximal activity concentration (AC50) in test [9] is 2.89 µM (active) and 1.82 µM (active); in test [1], 1.75 µM (active) and 945 nM (active); in [2], 12.5 µM (active) and 7.02 µM (active); in test [3], 12 µM (active). The compound was classed as inactive in [4], in test [5], in test [6], in [7] and in test [8].
With `CCCCC(CC)COC(=O)c1ccc(O)cc1` (configuration not stated), the outcome in [10] and in [5] was inactive. Besides, the half-maximal activity concentration (AC50) in [4] was 56.4 µM (active); in [6] it was 60 µM (active).
Take `Oc1ccc2cc(SSc3ccc4cc(O)ccc4c3)ccc2c1`: the AC50 is 26.3 µM (active) in [9]; 925 nM (active) and 696 nM (active) in [1]; 4.81 µM (active) and 4.29 µM (active) in [2]; 7.19 µM (active) and 5.11 µM (active) in test [3]; 36.2 µM (active) and 20.8 µM (active) in [4]; 156 µM (active) in [5]. The AC50 in test [7] was 26.8 µM (active). In addition, the compound was called inactive in test [5], in test [6], in test [7] and in test [8].
